Marburg entry inh: Marburg virus entry inhibition | Marburg virus pseudotyped entry inhibition, cell reporter | Potency, µM (top dose mostly 37.8 µM), without a hit: at the top dose activity change, negative = inhibition, usual class: inhibitors | actives 1.8% (n = 300,000) | AID 540276; calls by dose curve; tested in HEK293 cells
Lassa entry inh: inhibitors of Lassa virus binding or cell entry; Potency, µM (titrated, usually from 37.9 µM), for inactives: at the top dose activity change, negative = inhibition, usual class: inhibitors; AID 540256; Lassa virus pseudotype entry inhibition, cell reporter; actives 1.2% (n = 300,000); calls by dose curve; tested in HEK293 cells; also: nearly all actives have a fitted effect of over 50% in size
Vaccinia mCherry: vaccinia inhibition (mCherry reporter); Vaccinia virus mCherry reporter infection, fluorescence; Potency, µM (series often up to 36.5 µM), for inactives: at the highest dose activity change, negative = inhibition, actives largely listed as inhibitors; actives 0.63% (n = 310,000); calls by dose curve; tested in A549 cells; also: nearly all actives have a fitted effect of over 35% in size
HCV inh: blocks hepatitis C virus; Potency, µM (top dose mostly 41.8 µM), without a hit: at the top dose activity change, negative = inhibition, actives largely listed as inhibitors; actives 3.4% (n = 340,000); Huh7.5.1 HCVcc-Cre infection, luciferase reporter, 44 h; AID 651820; active = well fitted inhibition curve with a large enough effect; inconclusive = small, poorly fitted or top-dose-only effect, or another doubt; inactive = no such curve, though single readings can be large or run the other way
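A cell-based infection assay in which seeded cells (1,000 per well) receive test compound after 4 h, are inoculated with HCVcc-Cre at approximately 0.5 moi, and are incubated 44 h before luminescence detection.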
Vaccinia Venus: vaccinia inhibition (Venus reporter); AID 720580; actives 0.46% (n = 330,000); Vaccinia virus Venus reporter expression, fluorescence; Potency, µM (doses to about 36.5 µM), without a hit: top-dose activity change, negative = inhibition, hits mostly inhibitors; calls by dose curve; tested in A549 cells; also: nearly all actives have a fitted effect of over 30% in size
Active calls of the source: *; i = inactive; ? = inconclusive; . = no result given; ! = not confirmed by another sample; [ ] = another dose, or the depositor's remark. Compounds with a hit are over-represented: about 4.6% of the library has one in this group of screens. % is scaled to controls: 0 for no effect and ±100 for the full control effect; potency is read from the fitted curve at half-maximal effect.

SMILES	Marburg entry inh	Lassa entry inh	Vaccinia mCherry	HCV inh	Vaccinia Venus
CCCCCCCCCC[N+](C)(C)CC/C=C1/c2ccccc2Sc2ccc(Cl)cc21	.	.	?	?	11µM*
CCCN1C(=O)c2cc(C(=O)Nc3ccccc3OC)ccc2C1Nc1ccccc1OC (stereo unspecified)	?	?	i	11µM*	-12%
Brc1ccccc1OCCCCCN1CCCC1	0%	.	.	.	.
COc1cccc(CC2(CO)CCCN(C/C=C/c3ccccc3OC)C2)c1 (stereo unspecified)	.	.	.	-16%	.
Cc1ncc2c(c1CNS(=O)(=O)N(C)C)CCN(C(=O)c1[nH]c3ccc(Cl)cc3c1C)C2	.	.	-14%	.	-12%
Cc1[nH]nc2c1[C@@H](CCc1ccccc1)C(C#N)=C(N)O2	3%	.	.	.	.
Cn1c(=O)c(C(=O)COC(=O)c2cc(C3CC3)nc3ccccc23)c(N)n(Cc2ccccc2)c1=O	-25%	-8%	i	3.5µM*	-20%
O=C1S/C(=C\C=C\c2ccco2)C(=O)N1c1ccc(O)cc1	21µM*	?	i	?	-14%
CSCCC(c1nnnn1Cc1ccccc1)N1CCC(n2c(=O)[nH]c3ccccc32)CC1 (stereo unspecified)	.	.	-14%	.	-19%
O=C(/C=C\Nc1ccccc1Br)c1ccc2c(c1)OCO2	5.6µM*	.	-22%	?	-12%
O=C(O)c1cccnc1C(=O)O	?	38%	7%	0.71µM*	2%
NNC(=O)c1cc(C2CC2)nc2ccc(Br)cc12	?	-31%[46.1 µM]	-29%	?	-17%
Cc1nc(-c2ccc3c(c2)OCCCO3)cs1	-17%	?	i	-15%	-7%
CCOc1ccccc1C(=O)Nc1ccccc1O	8%	11%	.	11µM*	.
O=C(COC(=O)c1nc(Cl)ccc1Cl)Nc1cccc(S(=O)(=O)N2CCOCC2)c1	.	.	.	11%	.
O=C(c1cccc(Cl)c1)N1CCCC(Cn2cc(C(=O)N3CCCC3)nn2)C1 (stereo unspecified)	.	.	-4%	.	0%
CN(Cc1ccon1)C(=O)c1cnn(-c2ncc3c(n2)-c2ccccc2CCC3)c1C1CC1	.	.	-14%	.	0%
O=C(NCCN1Cc2ccccc2OC(c2ccccc2F)C1)c1ccco1 (stereo unspecified)	.	.	-13%	.	-5%
COc1ccc(N2CCN(c3ncnc4scc(-c5ccc(F)cc5)c34)CC2)cc1	?	-11%	i	?	-24%
CC(/C=C/c1ccccc1)=N\Nc1nc(C)cc(C)n1	0%	23%	-17%	13%	-12%
O=c1c(Br)c(N2CCCC2)cnn1-c1ccccc1	6%	7%	-21%	9%	-14%
CC(=O)N1CCN(Cc2nc3cc(NC(=O)c4cccc(Br)c4)ccc3n2C)CC1	?	-24%	i[7.34 µM]	18µM*	-11%[7.34 µM]
COc1ccccc1-c1ccc(C(=O)N2CCC(N3CCc4ccccc4C3)CC2)c(N(C)CC2COCCO2)n1 (stereo unspecified)	.	.	-1%	.	12%
COC(=O)C1=C(c2ccc(-c3ccccc3)c(F)c2)C[C@@H]2CC[C@H]1N2C(=O)NCCOc1ccccc1	.	.	-2%	13µM*	?
CC(=O)Nc1nc(C)c(-c2csc(Nc3ccc(O)cc3)n2)s1	4.6µM*	?	.	10µM*	.
SMILES	Marburg entry inh	Lassa entry inh	Vaccinia mCherry	HCV inh	Vaccinia Venus
O=C(NCCCn1ccnc1)c1nn2c(C(F)(F)F)cc(-c3ccccc3)nc2c1Cl	?	3%	i	10µM*	-29%
CCCOc1ccc2c(c1)C(=NN=C(N)N)c1cc(OCCC)ccc1-2	?	?	?	11µM*	?
COc1cc(OC)c(N(C)S(=O)(=O)c2cccc(C(=O)OCc3c(C)noc3C)c2)cc1Cl	?	?	-6%	?	-11%
Cc1cc(-c2ccnc(-n3ncc(C(=O)N4CCCCC4c4cccnc4)c3C3CC3)n2)c(C)s1 (stereo unspecified)	.	.	0%	.	-6%
CCCn1c(=O)[nH]c(=O)c2c(C(=O)OCC)cc(-c3cccs3)nc21	-12%	?	-22%	?	-28%
O=C(c1ccc2ncsc2c1)N1CCN(c2nc3ccccc3s2)CC1	-4%	?	?	5.6µM*	-21%
COc1ccc(C)cc1NC(=O)c1c2c(nc3ccccc13)C(=O)N(C1CCCCC1)C2	.	?	-24%	.	-16%
Cc1ccc(S(=O)(=O)Cc2cc(F)c([N+](=O)[O-])cc2[N+](=O)[O-])cc1	?	-21%[46.1 µM]	2.8µM*	?	?
O=C(NCC(c1ccc2c(c1)OCO2)N1CCOCC1)C(=O)Nc1ccc(Cl)cc1 (stereo unspecified)	.	3%[46.1 µM]	-9%	.	-13%
COc1cc(/C=N/NC(=O)CN(CCc2ccccc2)S(=O)(=O)c2ccc(NC(C)=O)cc2)cc(OC)c1OC	-10%	18µM*	i	-26%	-16%
COc1cccc(-n2cnc3scc(-c4cccs4)c3c2=O)c1	0%	4%	.	11µM*	?
Cc1cnc(-n2ncc(C(=O)N[C@H]3CCCCNC3=O)c2C2CC2)nc1-c1cccs1	.	.	-11%	.	-5%
Cc1ccc(C)c(S(=O)(=O)N2CCCCC2CCNC(=O)C(=O)NCc2ccco2)c1 (stereo unspecified)	?	-25%	?	11µM*	?
CCCC[C@]12Cc3cc(C#N)ccc3[C@H](O1)c1c(c3cc(F)ccc3oc1=O)O2	29%[14.2 µM]	.	.	.	.
Cc1ccc(C)c(Cn2c3ccccc3c3cnn(CC(=O)NCc4ccccc4)c(=O)c32)c1	10%[46.1 µM]	-1%[46.1 µM]	i	.	-2%
CC(Oc1ccccc1)C(=O)N[C@@H]1C(=O)N2C(C(=O)O)C(C)(C)S[C@H]12 (stereo partly specified)	.	.	i	.	-9%
COc1cc2c(NC3CCN(C)CC3)nc(N3CCCN(C)CC3)nc2cc1OCCCC(C)C	.	.	?	.	13µM*
CCC1CN(C(=O)C2CCN(S(=O)(=O)c3c(C)noc3/C=C/c3ccccc3F)CC2)c2cc(Cl)ccc2O1 (stereo unspecified)	.	9%[46.1 µM]	-11%[7.34 µM]	.	-12%[7.34 µM]

High-throughput results from PubChem.
